PubChem BioAssay (NCATS)
Records with an inconclusive call do not appear. Entries that show only a call come without a potency. Active and inactive are the calls of the source. Calls come from the whole dose curve; as a rule, active = well fitted inhibition curve with a large enough effect; inconclusive = small, poorly fitted or top-dose-only effect; inactive = flat fitted curve, though single readings scatter.

Assays:
Test in all cases: qHTS profiling for inhibitors of Plasmodium falciparum proliferation (AID 504749); note: nearly all actives have a fitted effect of over 60% in size
Settings in all cases: P. falciparum in erythrocytes, SYBR Green DNA, 72 h; series mostly up to 28.7 µM
CP238 = system: CP238
Outline: (§1)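 Parasite proliferation within erythrocytes, 72 h exposure. Endpoint: SYBR Green I fluorescence after overnight lysis at room temperature. Controls: 0.29 uM artemisinin, DMSO.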

CP247 = system: CP247
Outline: as §1

CP250 = system: CP250
Outline: as §1

CP252 = system: CP252
Outline: as §1

CP256 = system: CP256
Outline: as §1

CP260 = system: CP260
Outline: as §1

CP262 = system: CP262
Outline: as §1

CP265 = system: CP265
Outline: as §1

CP266 = system: CP266
Outline: as §1

CP268 = system: CP268
Outline: as §1

CP269 = system: CP269
Outline: as §1

CP286 = system: CP286
Outline: as §1

CP291 = system: CP291
Outline: as §1

CP297 = system: CP297
Outline: as §1

CP305 = system: CP305
Outline: as §1

CP315 = system: CP315
Outline: as §1

CP325 = system: CP325
Outline: as §1

CP329 = system: CP329
Outline: as §1

CP335 = system: CP335
Outline: as §1

DFO2036 = system: DFO2036
Outline: as §1
Potency is the fitted concentration of half-maximal effect.

Structure (SMILES) | Potency (CP238) | Potency (CP247) | Potency (CP250) | Potency (CP252) | Potency (CP256) | Potency (CP260) | Potency (CP262) | Potency (CP265) | Potency (CP266) | Potency (CP268) | Potency (CP269) | Potency (CP286) | Potency (CP291) | Potency (CP297) | Potency (CP305) | Potency (CP315) | Potency (CP325) | Potency (CP329) | Potency (CP335) | Potency (DFO2036)
Nc1[nH]c(=O)ncc1F | inactive | inactive | inactive | inactive | inactive | inactive | inactive | inactive | inactive | inactive | inactive | inactive | inactive | inactive | inactive | inactive | inactive | inactive | inactive | inactive
Cc1cccc(N(C)C(=S)Oc2ccc3ccccc3c2)c1 | inactive | inactive | inactive | inactive | inactive | inactive | inactive | inactive |  | inactive | inactive | inactive | inactive | inactive | inactive | inactive | inactive | inactive | inactive | inactive
CN1CCN(c2c(F)cc3c(=O)c(C(=O)O)cn4c3c2OCN4C)CC1 | inactive | inactive | inactive | inactive | inactive | inactive |  | inactive | inactive | inactive | inactive | inactive | inactive | inactive | inactive | inactive | inactive | inactive | inactive | inactive
Nc1nc(N)nc(-c2cc(Cl)ccc2Cl)n1 | inactive | inactive | inactive | inactive | inactive | inactive | inactive | inactive |  | inactive | inactive | inactive | inactive | inactive | inactive | inactive | inactive | inactive | inactive | inactive
CCCN[C@H]1CCc2nc(N)sc2C1 | inactive | inactive | inactive | inactive | inactive | inactive | inactive | inactive |  | inactive | inactive | inactive | inactive | inactive | inactive | inactive | inactive | inactive | inactive | inactive
C[C@@H](NCCCc1cccc(C(F)(F)F)c1)c1cccc2ccccc12 | 11.2 µM (active) | 10 µM (active) |  | 8.91 µM (active) |  | 4.47 µM (active) | inactive | 11.2 µM (active) |  |  | 10.7 µM (active) | 11.2 µM (active) | 10.7 µM (active) | 13.5 µM (active) | 13.5 µM (active) |  | 15.1 µM (active) |  |  | 11.2 µM (active)
